Experiment [1] in a line: Quantitative High-Throughput drug screen in 47 multiple myeloma cell lines against the NCATS MIPE library collection: OPM1_PLB cell viability assay (AID 1918989). Further: nearly all actives have a fitted effect of over 40% in size. The method in brief:
(§1)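 Inhibition of viability over 48 h was scored by ATP content (CellTiter-Glo) in 500-cell wells. Zero and full viability were defined by media-only and DMSO-only wells.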

Experiment [2] in a line: Quantitative High-Throughput drug screen in 47 multiple myeloma cell lines against the NCATS MIPE library collection: XG6_PLB cell viability assay (AID 1919865). Further: nearly all actives have a fitted effect of over 40% in size. In outline:
as §1

The nature of experiment [3]: Quantitative High-Throughput drug screen in 47 multiple myeloma cell lines against the NCATS MIPE library collection: XG1_PLB cell viability assay (AID 1919866). Further: nearly all actives have a fitted effect of over 35% in size. The method in brief: as §1
The nature of experiment [4]: Quantitative High-Throughput drug screen in 47 multiple myeloma cell lines against the NCATS MIPE library collection: SKMM1_PLB cell viability assay (AID 1919863). Further: nearly all actives have a fitted effect of over 35% in size. On viability: series mostly up to about 46 µM. To be noted: SKMM1 myeloma viability, CellTiter-Glo ATP, 48 h; viability: active compounds read low. The source says: (§2) PI: Beverly A. Mock Ph.D.
(§3) Laboratory of Cancer Biology and Genetics,
(§4) Center for Cancer Research, National Cancer Institute,
(§5) National Institute of Health, Bethesda, Maryland
(§6) Drug resistance and disease progression are common in multiple myeloma (MM) patients, underscoring the need for new therapeutic combinations. […] We hypothesized that effective combinations would reduce MYC expression and enhance p16 activity. […] These preclinical data identify potentially useful drug combinations for evaluation in drug-resistant MM and reveal potential mechanisms of combined drug sensitivity.
(§7) Described herein is the primary MIPE qHTS used to cherrypick compounds. Validated compounds were then further tested for potential synergistic activiy.
(§8) [1] Peat TJ, Gaikwad SM, Dubois W, Gyabaah-Kessie N, Zhang S, Gorjifard S, Phyo Z, Andres M, Hughitt VK, Simpson RM, Miller MA, Girvin AT, Taylor A, Williams D, D'Antonio N, Zhang Y, Rajagopalan A, Flietner E, Wilson K, Zhang X, Shinn P, Klumpp-Thomas C, McKnight C, Itkin Z, Chen L, Kazandijian D, Zhang J, Michalowski AM, Simmons JK, Keats J, Thomas CJ, Mock BA. Drug combinations identified by high-throughput screening promote cell cycle transition and upregulate Smad pathways in myeloma. Cancer Lett. 2023 Aug 1;568:216284. doi: 10.1016/j.canlet.2023.216284. Epub 2023 Jun 24. PMID: 37356470; PMCID: PMC10408729.
(§9) SEQUENCE No. (e.g., 1, 2, 3, etc.); […] (e.g., Cells, Incubation, Reagent, etc.); VALUE and DESCRIPTION.
(§10) 1; Cells; 5 uL; white, solid bottom 1536-well Greiner assay plate.
(§11) 2; Compounds; 23 nL; Kalypsis pin tool (Wako USA) equipped with a 1536-well pin head to transfer to the assay plates.
(§12) 3; Incubation; 48 hours; 37C incubation.
(§13) 4; Reagent;5uL; CellTiter Glo (Promega).
(§14) 5; Detector; 425V; Luminescence; Viewlux PerkinElmer.
(§15) NOTES (numbers refer to Sequence numbers above)
(§16) 1. The cell-based screening methods employed in this study were like those previously published. Briefly, the corresponding myeloma cell lines were screened in 1,536-well plates with 500 cells, 5-uL per well for inhibition of cell viability (assessed by measuring ATP levels with CellTiterGlo).
(§17) 2. NCATS MIPE 4.0 library of approved and investigational drugs were added using the Kalypsis pin tool. Wells treated with DMSO only for 100% viability and media only for 0% viability were used as controls.
(§18) 3. The assay plates were covered and incubated for 48 hours in a 37C, 5% CO2 incubator with controlled humidity.
(§19) 4. After 48 hours, CellTilter-GloTM luminescent substrate mix (Promega) reagent was added to the assay plate and plates we incubated for 5 min at room temperature.
(§20) 5. Signal was measured as median relative luminescence units on a ViewLux (PerkinElmer) multiplate reader.
(§21) [1] Heske CM, Davis MI, Baumgart JT, Wilson K, Gormally MV, Chen L, Zhang X, Ceribelli M, Duveau DY, Guha R, Ferrer M, Arnaldez FI, Ji J, Tran HL, Zhang Y, Mendoza A, Helman LJ, Thomas CJ. Matrix Screen Identifies Synergistic Combination of PARP Inhibitors and Nicotinamide Phosphoribosyltransferase (NAMPT) Inhibitors in Ewing Sarcoma. Clin Cancer Res. 2017 Dec 1;23(23):7301-7311. doi: 10.1158/1078-0432.CCR-17-1121. Epub 2017 Sep 12. PMID: 28899971; PMCID: PMC6636827.

Experiment [5] is described as follows: Quantitative High-Throughput drug screen in 47 multiple myeloma cell lines against the NCATS MIPE library collection: U266_ATCC cell viability assay (AID 1919864). Further: nearly all actives have a fitted effect of over 35% in size. In outline:
as §1

Experiment [6] can be described thus: Quantitative High-Throughput drug screen in 47 multiple myeloma cell lines against the NCATS MIPE library collection: VP6_DJ cell viability assay (AID 1919867). Further: nearly all actives have a fitted effect of over 40% in size. In outline: as §1
The nature of experiment [7]: Quantitative High-Throughput drug screen in 47 multiple myeloma cell lines against the NCATS MIPE library collection: UTMC2_PLB cell viability assay (AID 1919868). Further: nearly all actives have a fitted effect of over 55% in size. The method in brief: as §1
Experiment [8] is described as follows: Quantitative High-Throughput drug screen in 47 multiple myeloma cell lines against the NCATS MIPE library collection: PCM6_Riken cell viability assay (AID 1919870). Further: nearly all actives have a fitted effect of over 30% in size. The method in brief: as §1
Experiment [9] can be described thus: Quantitative High-Throughput drug screen in 47 multiple myeloma cell lines against the NCATS MIPE library collection: OCIMY7_PLB cell viability assay (AID 1918987). Further: nearly all actives have a fitted effect of over 65% in size. The method in brief: as §1
Experiment [10] can be described thus: Quantitative High-Throughput drug screen in 47 multiple myeloma cell lines against the NCATS MIPE library collection: OCIMY5_PLB cell viability assay (AID 1918988). Further: nearly all actives have a fitted effect of over 65% in size.
Description: as §2, §3, §4, §5, §6, §7, §8, §9, §10, §11, §12, §13, §14, §15, §16, §17, §18, §19, §20, §21

The values below come from PubChem BioAssay (NCATS).

Inconclusive results are not listed. A number with no mark means an inactive call. The source made the active and inactive calls. The call rests on the fitted dose curve; in most records, active means well fitted cell-killing curve with a large enough effect; inconclusive means small, poorly fitted or top-dose-only effect, or effect the other way; inactive means no such curve, though single readings can be large or run the other way.
Potency means the concentration at half of the fitted maximal effect.

For `CC(C)C[C@H](CN)CC(=O)O`, the Potency result in experiment [1], in experiment [2] and in [3] was “inactive” throughout.
Regarding `CC(C)c1cccc(C(C)C)c1O`, the Potency entry in experiment [1], in experiment [5], in [2], in experiment [3], in [6] and in experiment [7] was “inactive” in each case. Moreover, in [8], the Potency entry was “inactive”. For the same molecule, in experiment [4], the viability is 119%.
With `C[C@]12CC[C@@H]3c4ccc(OC(=O)N(CCCl)CCCl)cc4CC[C@H]3[C@@H]1CC[C@@H]2OP(=O)(O)O`, the Potency result in experiment [1], in [2], in experiment [3] and in experiment [8] was “inactive” in each case.
For `O=P1(N(CCCl)CCCl)NCCCO1` (configuration not stated), the Potency was 13.2 µM (active) in experiment [1] and 14.8 µM (active) in experiment [3]. Also, the Potency entry in experiment [2] and in experiment [6] was “inactive” each time.
Turning to `CN1C(=O)COc2c(C(=O)NC3CN4CCC3CC4)cc(Cl)cc21` (configuration not stated), the Potency result in [1], in [5], in experiment [2], in experiment [3], in experiment [6] and in experiment [8] was “inactive” throughout. For the same molecule, in experiment [4], the viability was 152%.
On to `C[C@](O)(CS(=O)(=O)c1ccc(F)cc1)C(=O)Nc1ccc(C#N)c(C(F)(F)F)c1`, for which the Potency in experiment [9] is 0.469 µM (active); in experiment [10] it was 0.372 µM (active); in experiment [1], 1.87 µM (active); in [5], 0.935 µM (active); in [2] it was 0.148 µM (active); in experiment [3], 0.418 µM (active). Also, the Potency in experiment [6] and in [8] was 0.662 µM (active) each time.
Regarding `CC(NC(C)(C)C)C(=O)c1cccc(Cl)c1` (configuration not stated), in experiment [10], the Potency was 13.2 µM (active). In addition, in experiment [4], the viability is 112%. Besides, the Potency result in [2] and in experiment [8] was “inactive” each time.
With `C[C@]12CCC(=O)C=C1CC[C@@H]1[C@H]3CC[C@](C)(O)[C@@]3(C)CC[C@@H]12`, the Potency is 30.3 µM (active) in experiment [9], 48.1 µM (active) in experiment [10], 30.3 µM (active) in experiment [4] and 38.2 µM (active) in [5]. The Potency result in experiment [1] and in [7] was “inactive” throughout.
Regarding `CCC1(c2ccc(N)cc2)CCC(=O)NC1=O` (configuration not stated), the Potency result in experiment [10], in experiment [1], in experiment [2], in [3] and in experiment [7] was “inactive” in each case. Besides, the Potency in experiment [5] was 1.32 µM (active).
For `O=C(O)CCCc1ccc(N(CCCl)CCCl)cc1`, the Potency in [9] was 4.69 µM (active); in experiment [2], 11.8 µM (active); in experiment [3], 16.6 µM (active); in [7], 18.7 µM (active); in experiment [8], 16.6 µM (active). In addition, the Potency result in [10] and in [5] was “inactive” each time.
As to `C[C@]12CC[C@H]3[C@@H](CC[C@@]45O[C@H]4C(O)=C(C#N)C[C@]35C)[C@H]1CC[C@H]2O`, the Potency in [9] is 5.26 µM (active). Moreover, the Potency result in experiment [1], in experiment [2], in experiment [3], in experiment [7] and in experiment [8] was “inactive” each time.
Consider `CN1C(=O)CCS(=O)(=O)C1c1ccc(Cl)cc1` (configuration not stated), for which the Potency entry in [9], in experiment [10], in experiment [1], in experiment [5], in experiment [6] and in [8] was “inactive” in each case. Also, the viability in experiment [4] was 109%. Further, the Potency was 18.7 µM (active) in [2] and 16.6 µM (active) in [3].
As for `COc1cc(OC)c(OC)cc1C=O`, the Potency result in experiment [10], in [1], in experiment [6], in experiment [7] and in experiment [8] was “inactive” each time.
